Experimental data as given in the supplement of paper PMC7366291.
Where a name gives a salt, the structure may show the parent alone. ± gives the standard deviation or the standard deviation of the averaged measurements.

Tests used:
Settings in all cases: 25 µM; exposure: 24-48 hpf
[1] = tested on: Danio rerio Tg(wt1b:EGFP) embryo, pronephros; assay: glomerular separation, fold change vs DMSO control; higher = glomeruli further apart (abnormal)
In short: (§1)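 Dechorionated Tg(wt1b:EGFP) zebrafish embryos were incubated at 28.5°C from 24 to 48 hpf with 25 μM compound in HEPES-buffered E3 containing 0.5% DMSO and 0.003% PTU. Distances and angles between 16 manually set points on maximum projections of dorsal pronephros images were measured in Fiji, with values over 2 SD from the feature mean excluded. Each feature is a fold change relative to the mean of same-day DMSO-treated embryos.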

[2] = tested on: Danio rerio Tg(wt1b:EGFP) embryo, pronephros; assay: glomerular width (mean of left and right), fold change vs DMSO control; higher = wider glomerulus
In short: as §1

[3] = tested on: Danio rerio Tg(wt1b:EGFP) embryo, pronephros; assay: fraction of imaged embryos annotated as normal kidney; higher = less nephrotoxic; extreme values may be limits of the assay
In short: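 The read-out is the proportion of embryos in each treatment manually annotated as normal-kidney. Exposure ran from 24 to 48 hpf at 28.5°C in 12-well plates, using dechorionated Tg(wt1b:EGFP) zebrafish embryos in 5 mM HEPES-buffered E3 with 0.003% PTU, 0.5% DMSO and 25 μM compound. For imaging, larvae were anaesthetised with tricaine, positioned dorsally in agarose-filled 96-well plates and captured by widefield fluorescence (470 nm, 10 z-slices), with scoring done on maximum projections.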

[4] = tested on: Danio rerio Tg(wt1b:EGFP) embryo, pronephros; assay: pronephric angle neck segment to proximal convoluted tubule (mean of left and right), fold change vs DMSO control; higher = larger pronephric angle
In short: as §1

| Compound | glomerular separation [1] | glomerular width [2] | fraction of imaged embryos annotated as normal kidney [3] | pronephric angle neck segment [4] |
| --- | --- | --- | --- | --- |
| CN(C)CCC=C1c2ccccc2C=Cc2ccccc21 [Cyclobenzaprine hydrochloride] | 1.02 ± 0.31 | 0.977 ± 0.043 | 0.833 | 1.03 ± 0.0042 |
| Cc1cc(C2CCCCC2)n(O)c(=O)c1 [Ciclopirox ethanolamine] | 6.61 ± 0.93 | 0.503 ± 0.058 | 0 | 1.68 ± 0.05 |
| N[C@H]1CONC1=O [(S)-(-)-Cycloserine] | 0.898 ± 0.5 | 0.892 ± 0.011 | 0.5 | 1.025 ± 0.0084 |
| CC(C)(C#N)c1cc(Cn2cncn2)cc(C(C)(C)C#N)c1 [Anastrozole] | 1.2 ± 0.37 | 1.059 ± 0.0058 | 0.75 | 1.04 ± 0.062 |
| COc1cc(N)c(Cl)cc1C(=O)NC1CCN(CCCOc2ccc(F)cc2)CC1OC (centres undefined) [Cisapride] | 1.09 ± 0.39 | 1.066 ± 0.0076 | 0.583 | 0.992 ± 0.071 |
| CN(C/C=C/c1ccccc1)Cc1cccc2ccccc12 [Naftifine hydrochloride] | 1.03 ± 0.34 | 0.96 ± 0.044 | 0.9 | 0.982 ± 0.078 |
| Nc1ccc(S(N)(=O)=O)cc1 [Sulfanilamide] | 0.646 ± 0.14 | 1 ± 0.063 | 0.833 | 0.996 ± 0.0089 |
| CCCCC[C@H](O)/C=C/[C@H]1[C@H](O)CC(=O)[C@@H]1CCCCCCC(=O)O [Alprostadil] | 1.21 ± 0.52 | 0.867 ± 0.036 | 0.75 | 1.09 ± 0.047 |
| C[C@H]1C[C@H]2[C@@H]3CCC4=CC(=O)C=C[C@]4(C)[C@@]3(F)[C@@H](O)C[C@]2(C)[C@@]1(O)C(=O)CO [Betamethasone] | 1.2 ± 0.31 | 1.17 ± 0.088 | 0.583 | 1.04 ± 0.053 |
| COc1ccc(C(=O)NCc2ccc(OCCN(C)C)cc2)cc1OC [Itopride] | 1.05 ± 0.44 | 0.962 ± 0.017 | 0.8 | 1.06 ± 0.055 |
| CC[C@@H]1C(=O)OC[C@@H]1Cc1cncn1C [Pilocarpine nitrate] | 1.19 ± 0.19 | 1.04 ± 0.051 | 0.667 | 1.02 ± 0.021 |
| CC(C)NC[C@@H](O)COc1cccc2ccccc12 [(R)-Propranolol hydrochloride] | 1.07 ± 0.46 | 0.963 ± 0.013 | 0.833 | 0.98475 ± 0.00073 |
| O=C(O)Cc1ccc(-c2ccccc2)cc1 [Felbinac] | 4.74 ± 1.6 | 0.627 ± 0.0096 | 0 | 1.73 ± 0.04 |
| C[C@H]1C[C@@H]2[C@H]([C@@H](O)C[C@@]3(C)[C@H]2CC[C@]3(O)C(=O)CO)[C@@]2(C)C=CC(=O)C=C12 [Methylprednisolone, 6-alpha] | 1.11 ± 0.4 | 1.21 ± 0.11 | 0.833 | 1.06 ± 0.088 |
| Oc1ccc(C2CNCCc3c2cc(O)c(O)c3Cl)cc1 (centres undefined) [Fenoldopam] | 0.757 ± 0.32 | 1.01 ± 0.038 | 0.917 | 0.979 ± 0.053 |
| CO[C@@]1(NC(=O)C2SC(=C(C(N)=O)C(=O)O)S2)C(=O)N2C(C(=O)O)=C(CSc3nnnn3C)CS[C@@H]21 (some centres undefined) [Cefotetan] | 1.24 ± 0.33 | 0.972 ± 0.012 | 0.909 | 0.985 ± 0.06 |
| NC12CC3CC(CC(C3)C1)C2 [Adamantamine fumarate] | 0.809 ± 0.31 | 1.07 ± 0.033 | 0.917 | 1.03 ± 0.013 |
| COc1cccc2c1C(=O)c1c(O)c3c(c(O)c1C2=O)C[C@@](O)(C(=O)CO)C[C@@H]3O[C@H]1C[C@H](N)[C@@H](O)[C@H](C)O1 [Epirubicin hydrochloride] | 1.93 ± 0.41 | 1.07 ± 0.031 | 0.75 | 0.963 ± 0.053 |
| Clc1ccccc1C(c1ccccc1)(c1ccccc1)n1ccnc1 [Clotrimazole] | 2.06 ± 1.1 | 0.861 ± 0.11 | 0.583 | 1.26 ± 0.1 |
| CC1(C)S[C@@H]2[C@H](NC(=O)[C@H](NC(=O)N3CCNC3=O)c3ccccc3)C(=O)N2[C@H]1C(=O)O [Azlocillin sodium salt] | 0.819 ± 0.3 | 1.01 ± 0.023 | 0.5 | 0.928 ± 0.015 |
| CN(C)CCC[C@@]1(c2ccc(F)cc2)OCc2cc(C#N)ccc21 [Escitalopram oxalate] | 1.13 ± 0.38 | 0.9778 ± 0.0032 | 0.833 | 0.941 ± 0.024 |
| CCOC(=O)O[C@]1(C(=O)COC(=O)CC)CC[C@H]2[C@@H]3CCC4=CC(=O)C=C[C@]4(C)[C@H]3[C@@H](O)C[C@@]21C [Prednicarbate] | 1.89 ± 0.71 | 1.11 ± 0.066 | 0.417 | 1.03 ± 0.058 |
| Nc1nc(=O)n([C@@H]2CS[C@H](CO)O2)cc1F [(-)-Emtricitabine] | 1.08 ± 0.4 | 1.06 ± 0.019 | 0.917 | 0.999 ± 0.073 |
| CCn1cc(C(=O)O)c(=O)c2cnc(N3CCCC3)nc21 [Piromidic acid] | 0.725 ± 0.31 | 0.909 ± 0.021 | 0.9 | 1 ± 0.008 |
| O=C(CCNNC(=O)c1ccncc1)NCc1ccccc1 [Nialamide] | 1.06 ± 0.4 | 0.97 ± 0.056 | 0.583 | 0.99 ± 0.061 |
| CC(=O)[C@H]1CC[C@H]2[C@@H]3CC=C4C[C@@H](O)CC[C@]4(C)[C@H]3CC[C@]12C [Pregnenolone] | 1.31 ± 0.74 | 1.14 ± 0.018 | 0.583 | 0.999 ± 0.16 |
